We go through eleven compounds from the supplement of paper PMC9023506.

Each structure is given as a SMILES string. Counter-ions that a name gives are not always drawn.

The assay deals with Danio rerio larvae (5 dpf). Put plainly: optomotor response to fast red moving lines, difference vs DMSO (percentage points (treated minus DMSO)); higher = more of the behaviour than the DMSO vehicle control. To be noted: 10 µM; exposure time: 3 h pre-incubation + 3 h imaging. The method, then: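 5-dpf wild-type zebrafish larvae were imaged in 96-well plates. They were treated with 190 Tocris FDA-approved drugs at 10 µM (1 µl/ml DMSO) for 3 h before and 3 h during imaging at 28.5 °C, 48 larvae per drug. Automated image analysis gave % time moving and optomotor responses. Values are drug group mean minus DMSO vehicle mean (n=844), in percentage points, for 10 behaviours.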
On to `CN1C[C@H](C(=O)N[C@]2(C)O[C@@]3(O)[C@@H]4CCCN4C(=O)[C@H](Cc4ccccc4)N3C2=O)C[C@@H]2c3cccc4[nH]cc(c34)C[C@H]21` [Dihydroergotamine mesylate], for which the optomotor response was determined as 2.2.
Then `C=CCN1C[C@H](C(=O)N(CCCN(C)C)C(=O)NCC)C[C@@H]2c3cccc4[nH]cc(c34)C[C@H]21` [Cabergoline], with -23.2; and `COc1cc2c(cc1OC)C1CC(=O)C(CC(C)C)CN1CC2` (stereo unspecified) [Tetrabenazine], with -22.5.
Then `CC[C@@H](C(N)=O)N1CCCC1=O` [Levetiracetam], with -4.73.
Then `CCN(C)C(=O)Oc1cccc([C@H](C)N(C)C)c1` [Rivastigmine tartrate], with -8.58.
`O=c1[nH]c2ccccc2n1C1CCN(CCCC(c2ccc(F)cc2)c2ccc(F)cc2)CC1` [Pimozide]: the optomotor response was -34.3.
Turning to `N[C@@H]1C[C@H]1c1ccccc1` [Tranylcypromine hydrochloride], the optomotor response is 11.9.
In the case of `C=C1C[C@@H]2[C@H](CC[C@]3(C)C(=O)CC[C@@H]23)[C@@]2(C)C=CC(=O)C=C12` [Exemestane] it was 5.64; in that of `CC(C)C[C@H]1C(=O)N2CCC[C@H]2[C@]2(O)O[C@](NC(=O)[C@@H]3C=C4c5cccc6[nH]c(Br)c(c56)C[C@H]4N(C)C3)(C(C)C)C(=O)N12` [Bromocriptine mesylate], -41.6.
For `CC(O)(CS(=O)(=O)c1ccc(F)cc1)C(=O)Nc1ccc(C#N)c(C(F)(F)F)c1` (stereo unspecified) [Bicalutamide], the optomotor response is -2.63.
Then `COc1ccc(C(CN(C)C)C2(O)CCCCC2)cc1` (stereo unspecified) [Venlafaxine hydrochloride], with 7.81.
